Source: PubChem (The Scripps Research Institute Molecular Screening Center)
Hits are enriched below; roughly 2.3% of the tested compounds scored in any of these assays.
CHRM1 PAM – human M1 muscarinic receptor positive allosteric modulators, primary screen, CHO-K1 cells, Fluo-8 calcium fluorescence, 1536-well; Muscarinic acetylcholine receptor M1 (Homo sapiens), P11229; CHO-K1 hM1, ACh EC20; 0% = ACh EC20, 100% = maximal ACh; activation, % at 3 µM; 0.088% of 360,000 active; in the data active = activation above about 19%, passing the limit was not always enough
Target sequence (P11229 whole entry, looked up): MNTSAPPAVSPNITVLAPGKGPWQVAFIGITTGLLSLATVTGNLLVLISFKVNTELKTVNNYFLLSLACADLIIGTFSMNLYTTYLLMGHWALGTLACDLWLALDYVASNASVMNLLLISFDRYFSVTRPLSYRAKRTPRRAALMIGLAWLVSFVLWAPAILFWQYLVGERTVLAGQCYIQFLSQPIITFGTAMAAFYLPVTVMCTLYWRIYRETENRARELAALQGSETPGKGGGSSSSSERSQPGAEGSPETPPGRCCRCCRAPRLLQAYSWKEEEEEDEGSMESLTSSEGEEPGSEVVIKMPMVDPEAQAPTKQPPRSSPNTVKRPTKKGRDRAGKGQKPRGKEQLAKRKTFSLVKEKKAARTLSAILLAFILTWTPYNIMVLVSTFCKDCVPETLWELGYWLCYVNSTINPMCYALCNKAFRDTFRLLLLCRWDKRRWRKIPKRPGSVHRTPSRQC
CHO-K1 Ca antag – counter-screen for M1 antagonists: effect in parental CHO-K1 cells; 0.6% of 360,000 active; inhibition, % at 3 µM; ATP-induced calcium, Fluo-8 fluorescence; AID 602250;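 active = inhibition above a per-plate cutoff, the plate's mean sample inhibition plus 3 SD, cut at about 24% in these data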;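 also: 0% = DMSO plus EC80 ATP and 100% = DMSO alone without ATP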
M1 antag – human M1 muscarinic receptor antagonists, primary screen, CHO-K1 cells, Fluo-8 calcium fluorescence, 1536-well; Muscarinic acetylcholine receptor M1 (Homo sapiens), P11229; CHO-K1 hM1, ACh EC80 antagonist; inhibition, % at 3 µM; 1.3% of 360,000 active;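 active = percent inhibition above its own plate's cutoff, namely the mean of that plate's compound wells plus 3 SD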;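 also: peak over basal fluorescence ratio during 140 s after agonist addition; 0% = ACh EC80 plus DMSO and 100% = DMSO alone without agonist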
CHO-K1 Ca PAM – nonselective calcium activators in parental CHO-K1 cells, primary screen, counter-screen for M1 PAM project, cell-based, Fluo-8 calcium fluorescence, full deck, 1536-well. ATP EC20; 0% at ATP EC20, 100% at ATP max. activation, % at 3 µM. 0.02% of 360,000 active. AID 602247, 2012;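 active = activation above the run cutoff, the mean activation of all test compounds plus 3 SD, cut at about 40% in these data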;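 also: peak over basal fluorescence ratio in a 140 s read after ATP addition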
M1 ag – human M1 muscarinic receptor agonists, primary screen, Fluo-8 calcium fluorescence, CHO-K1 cells, HTS; CHO-K1 hM1, agonist mode; 0% DMSO, 100% acetylcholine EC100; activation, % at 3 µM; 0.33% of 360,000 active; AID 588814, 2011;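 active = activation above the run's mean compound activation plus 3 SD, cut at about 16% in these data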;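 also: peak over basal fluorescence ratio within a 140 s kinetic read after compound addition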
M1 ag parental – counter-screen for M1 agonists: effect in parental CHO-K1 cells. Fluo-8 calcium fluorescence; scaled to maximal ATP response, vehicle zero. activation, % at 3 µM. 0.48% of 360,000 active; in the data active = activation above about 15%;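 also: untransfected CHO-K1 host cells lacking M1 receptor as counterscreen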
* hit, by the source's call.

`Cc1sc2ncnc(NCC3COc4ccccc4O3)c2c1C` (stereo not given) gave CHRM1 PAM -16.8, CHO-K1 Ca antag 27.4*, M1 antag 30.1, CHO-K1 Ca PAM -4.5, M1 ag -4.7 and M1 ag parental 10.4.
For CC(=O)Nc1ccc(CN2C(=O)C(CCc3ccccc3)ON=C2c2cnccn2)cc1 (stereo not given) the results were CHRM1 PAM -11.4, CHO-K1 Ca antag 2.1, M1 antag 14.0, CHO-K1 Ca PAM 12.7, M1 ag 2.8 and M1 ag parental 6.9.
`N/N=C(\c1ccccc1)C12CN3CN(CN(C3)C1)C2` gave CHRM1 PAM -26.6, CHO-K1 Ca antag 3.9, M1 antag 57.8*, CHO-K1 Ca PAM 18.5, M1 ag -9.3 and M1 ag parental 0.2.
Screening O=C(Cc1cccs1)Nn1c(Cc2cccs2)nc2ccccc2c1=O returned CHRM1 PAM -5.0, CHO-K1 Ca antag 30.1*, M1 antag 17.9, CHO-K1 Ca PAM -12.9, M1 ag -7.3 and M1 ag parental 0.1.
Cc1cccc(C)c1NC(=O)C(c1ccccc1)N(C)CCc1ccccc1 (stereo not given) was read as CHRM1 PAM -4.5, CHO-K1 Ca antag -17.6, M1 antag -12.7, CHO-K1 Ca PAM 30.1, M1 ag 4.0 and M1 ag parental 5.1.
COc1cc(/C=N/NC(=O)c2ccccn2)ccc1OC(=O)c1ccc(Br)cc1 was read as CHRM1 PAM 0.8, CHO-K1 Ca antag -17.0, M1 antag -3.9, CHO-K1 Ca PAM -0.9, M1 ag -0.2 and M1 ag parental 2.1.
`O=C(CSc1ccsc1[N+](=O)[O-])NC1CCCC1` gave CHRM1 PAM 10.4, CHO-K1 Ca antag 26.3*, M1 antag 1.1, CHO-K1 Ca PAM -13.7, M1 ag -7.7 and M1 ag parental -0.5.
Screening COc1ccc(N=Cc2c(O)cc(C)oc2=O)cc1 returned CHRM1 PAM -2.2, CHO-K1 Ca antag 16.4, M1 antag 3.1, CHO-K1 Ca PAM 1.1, M1 ag -4.1 and M1 ag parental 15.8*.
Screening O=S(=O)(NC1CCN(Cc2ccccc2)CC1)c1ccc2ccccc2c1 returned CHRM1 PAM -8.5, CHO-K1 Ca antag -12.1, M1 antag 4.8, CHO-K1 Ca PAM 17.6, M1 ag -5.7 and M1 ag parental 3.7.
O=C(CN1CCOCC1)Nc1ccccc1-c1ccccc1 was read as CHRM1 PAM 5.6, CHO-K1 Ca antag 10.0, M1 antag 2.6, CHO-K1 Ca PAM -6.9, M1 ag -4.4 and M1 ag parental 0.0.
Screening O=C(NCc1ccccc1)N1CCN(CCO)CC1 returned CHRM1 PAM 3.5, CHO-K1 Ca antag 3.4, M1 antag -10.0, CHO-K1 Ca PAM 6.2, M1 ag -2.8 and M1 ag parental 0.2.
COc1ccccc1C1=NOC(Cn2c(NCCCO)nc3c2c(=O)n(C)c(=O)n3C)C1 (stereo not given) was read as CHRM1 PAM 1.7, CHO-K1 Ca antag -10.7, M1 antag -4.7, CHO-K1 Ca PAM 20.7, M1 ag -4.0 and M1 ag parental 1.7.
`OCC1(Cc2ccccc2)CCN(Cc2ccc(-c3ccco3)cc2)CC1` gave CHRM1 PAM -6.0, CHO-K1 Ca antag -13.6, M1 antag 19.5, CHO-K1 Ca PAM 23.0, M1 ag -0.9 and M1 ag parental 2.1.
For Cc1ccnc(NC(=O)CCC(=O)N(CC(=O)NC(C)(C)C)c2ccc(F)c(Cl)c2)c1 the results were CHRM1 PAM 6.9, CHO-K1 Ca antag -8.0, M1 antag -2.6, CHO-K1 Ca PAM 6.4, M1 ag -1.6 and M1 ag parental 1.0.
Screening Cc1c(C(=O)OCC[N+]2(C)CCCCC2)oc2ccccc12 returned CHRM1 PAM -34.7, CHO-K1 Ca antag -5.2, M1 antag 54.5*, CHO-K1 Ca PAM 16.7, M1 ag -13.7 and M1 ag parental 0.1.
O=c1cc(O)c2c(=O)n(C3CCCCC3)c3ccccc3c2o1 was read as CHRM1 PAM 4.7, CHO-K1 Ca antag -0.6, M1 antag -7.4, CHO-K1 Ca PAM 12.1, M1 ag -3.1 and M1 ag parental 0.0.
`CC(C)(C)NC(=O)COC(=O)c1c2c(nc3ccccc13)CCC2` gave CHRM1 PAM -21.7, CHO-K1 Ca antag 14.3, M1 antag 31.4*, CHO-K1 Ca PAM -13.2, M1 ag -6.5 and M1 ag parental 8.7.
CCOC(=O)C1=CC[C@@H](c2ccccc2)N(S(=O)(=O)c2ccc(C)cc2)[C@H]1C#N was read as CHRM1 PAM 9.8, CHO-K1 Ca antag 8.4, M1 antag -2.1, CHO-K1 Ca PAM 19.0, M1 ag -7.0 and M1 ag parental 2.0.
For C/C(=N\NC(=O)Cn1c(-c2ccccn2)nc2ccccc21)c1ccccc1 the results were CHRM1 PAM -2.1, CHO-K1 Ca antag 25.7*, M1 antag 14.5, CHO-K1 Ca PAM -14.0, M1 ag 2.3 and M1 ag parental 1.3.
COc1cc(/C=C2\SC(=S)N(C(Cc3ccccc3)C(=O)O)C2=O)ccc1O (stereo not given) was read as CHRM1 PAM 0.9, CHO-K1 Ca antag 2.9, M1 antag -1.5, CHO-K1 Ca PAM -8.1, M1 ag 7.4 and M1 ag parental 15.2*.
`CCNc1nc(OC)nc(Oc2ccc(=O)n(-c3ccccc3)n2)n1` gave CHRM1 PAM 14.9, CHO-K1 Ca antag 24.4*, M1 antag -23.1, CHO-K1 Ca PAM -3.6, M1 ag 5.7 and M1 ag parental -0.5.
COc1ccc(CN2C(=O)c3ccccc3C2c2nnnn2-c2ccc3c(c2)OCCO3)cc1OC (stereo not given) was read as CHO-K1 Ca antag -6.6, CHO-K1 Ca PAM -7.8 and M1 ag parental 1.1.
`CCOC(=O)c1c(NC(=O)C2CCCO2)sc(C)c1C` (stereo not given) gave CHRM1 PAM -18.9, CHO-K1 Ca antag -6.1, M1 antag 46.7*, CHO-K1 Ca PAM 2.8, M1 ag -5.1 and M1 ag parental -0.6.
`C=CCn1c(-c2cc(-c3ccccc3)sc2N)n[nH]c1=S` gave CHRM1 PAM 1.4, CHO-K1 Ca antag -5.3, M1 antag 3.7, CHO-K1 Ca PAM -6.6, M1 ag -3.8 and M1 ag parental 0.2.
CCN(Cc1ccccc1)Cc1ccc(OCc2ccccc2)cc1 was read as CHRM1 PAM -24.3, CHO-K1 Ca antag 13.0, M1 antag 34.6*, CHO-K1 Ca PAM -4.1, M1 ag -8.9 and M1 ag parental 0.0.
